Screening data (PubChem BioAssay)
This is a sample that favours compounds with a hit; in the whole collection about 2.2% have one here.
BaF3 parental: parental Ba/F3 cell viability inhibition, counter-screen for JAK2V617F inhibitor project, murine pro-B, CellTiter-Glo luminescence; AID 1486, 2009; hit rate 1.1% among 220,000; CellTiter-Glo ATP luminescence; inhibition, % at 5.6 µM;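 active = inhibition above a per-campaign cutoff, the mean inhibition of all tested compounds plus 3 SD, cut at about 27% in these data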;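 also: 0% = DMSO wells and 100% = JAK Inhibitor I control wells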
Ba/F3 V617F tox: reduced viability of JAK2V617F-dependent Ba/F3 cells, primary screen, JAK2V617F inhibitor project, cell-based, Ba/F3 EpoR-JAK2V617F, luminescence; inhibition, % at 5.6 µM; hit rate 1.1% among 220,000; AID 1446, 2008; ATP luminescence;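 active = inhibition above the campaign mean plus 3 SD over all tested compounds, cut at about 24% in these data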;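 also: cytokine-independent growth of Ba/F3 cells driven by EpoR plus mutant JAK2; 0% = DMSO-treated cells and 100% = JAK inhibitor I control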
IEC-6 tox: cytotoxicity in IEC-6 intestinal epithelial cells, primary screen, cytotoxicity control for KLF5 inhibitor project, cell-based, luminescence. hit rate 0.78% among 290,000. inhibition, % at 5 µM. IEC-6 cytotoxicity, luminescence viability. AID 1825, 2009;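 also: 0% = plate median of test compound wells and 100% = cytotoxic reference compound wells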
aSyn UTR inh: MLPCN primary screen, SNCA 5' untranslated region; alpha-synuclein 5'UTR reporter, inhibitor activity; inhibition, % (tested at 7.5 µM); hit rate 0.82% among 300,000; AID 1813, 2009; in the data active = inhibition above about 60%;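 also: H4 neuroglioblastoma cells stably carrying SNCA 5'UTR luciferase fusion; 0% = DMSO wells and 100% = positive control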
KLF5 inhibitor: KLF5 expression inhibitors, primary screen, DLD-1 cells, luminescence | inhibition, % at 5 µM | DLD-1 KLF5 promoter-luciferase reporter | hit rate 0.23% among 290,000;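 active = inhibition above a per-plate limit of that plate's mean compound inhibition plus 3 SD, cut at about 60% in these data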;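 also: 0% = DMSO wells and 100% = LY294002 at 200 µM; higher means less KLF5 promoter-driven luciferase light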
APP transl inh: inhibitors of APP translation via 5'UTR reporter, primary screen, APP 5'UTR luciferase, SH-SY5Y cells | inhibition, % at 2 µM | SH-SY5Y APP 5'UTR-luciferase reporter, luminescence | hit rate 0.82% among 190,000 | AID 1285, 2008;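 active = inhibition above a set limit, derived from the sample mean plus 3 SD, cut at about 45% in these data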
IEC-6 tox confirm: cytotoxic compounds in IEC-6 epithelial cells, confirmation, cytotoxicity control, cell-based, luminescence | shares compounds with IEC-6 tox | IEC-6 rat intestinal epithelial viability | inhibition, % at 5 µM | hit rate 63% among 1,900 | AID 1907, 2009;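 also: 0% = vehicle and 100% = reference cytotoxic drug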
Active calls of the source: *; . = not tested or not shown. Rule as the data show it, unless noted: active = inhibition above about 22%; inactive = the rest.

SMILES | BaF3 parental | Ba/F3 V617F tox | IEC-6 tox | aSyn UTR inh | KLF5 inhibitor | APP transl inh | IEC-6 tox confirm
COc1cc2ncnc(NCc3ccccc3)c2cc1OC | 5 | 1 | 26* | 15 | 6 | -2 | 30*
O=C(Nc1ccc(Br)cc1)Nn1cnnc1 | . | . | -2 | -30 | -24 | . | .
OC(CNCCc1ccc(Cl)cc1)COc1ccc2ccccc2c1 (stereo not given) | 0 | 3 | 8 | . | 2 | -4 | .
COc1cc(C(=O)Nc2ccc3ccccc3c2)cc(OC)c1OC | . | . | 78* | 88* | 43 | . | 59*
CN(C)c1ccc(NC(=O)CSc2nc3ccccc3c(=O)n2C2CCCCC2)cc1 | 6 | 1 | 2 | 29 | -4 | 1 | .
O=C(Oc1c(CN2CCOCC2)cc(Cl)c2cccnc12)c1ccccc1Br | 1 | -3 | 24* | 48 | 6 | . | 21
COc1ccc(CCNCc2c(OC)ccc3ccccc23)cc1OC | . | . | 26* | 16 | -24 | . | 4
CCOc1ccc(S(=O)(=O)n2cc(F)c(=O)[nH]c2=O)cc1 | 60* | 44* | 86* | 14 | 11 | 4 | 13
CCN(CC(=O)N1CCN(Cc2ccccc2)CC1)S(=O)(=O)c1ccc(C)cc1 | . | . | 4 | 21 | -38 | . | .
COCCn1c(=NC(=O)CCS(=O)(=O)c2ccccc2)sc2cc(F)ccc21 | . | . | -4 | 21 | -17 | . | .
Cc1ccc(S(=O)(=O)c2ncccc2[N+](=O)[O-])cc1 | . | . | 101* | -39 | 25 | . | 2
Cc1cc2c(cc1C)C(c1ccccc1OC(C)C)CC(=O)N2 (stereo not given) | . | . | 44* | -12 | 27 | . | 31*
O=C(Nc1ccc(Oc2ccccc2)nc1)C1CCCCN1Cc1ccco1 (stereo not given) | . | . | 60* | -49 | 50 | . | 39*
COc1ccc(C2=Nn3c(nnc3-c3ccccc3OC)SC2)cc1OC | 89* | 93* | 92* | 107* | 55 | 96* | 72*
Cn1c(=O)c([N+](=O)[O-])c(N2CCN(Cc3ccc4c(c3)OCO4)CC2)c2ccccc21 | -10 | 3 | -3 | 9 | -28 | . | .
c1ccc(-c2noc(-c3ccncc3)n2)nc1 | 34* | 33* | 29* | -62 | -66 | -104 | 25*
Cc1cc(S(=O)(=O)N2CCOCC2)ccc1OCC(=O)NCCCn1ccnc1 | . | . | 3 | -8 | -9 | . | .
CCOC(=O)N1CCN(C(=O)c2cccc(N3C(=O)NC4CC3(C)Oc3ccc(Cl)cc34)c2)CC1 (stereo not given) | . | . | -3 | 0 | 3 | . | .
Cc1cccn2c(=O)c3cc(C(=O)NCCc4ccccc4)c(=N)n(Cc4ccco4)c3nc12 | . | . | 63* | -27 | 25 | . | -2
Cc1ccc(S(=O)(=O)Nc2cccc3cccnc23)cc1 | 4 | 0 | 32* | 63* | 12 | 29 | 100*
O=C(CN1C(=O)NC2(CCCC2)C1=O)Nc1cccc(Cl)c1 | . | . | 2 | 4 | -16 | . | .
COC(=O)c1sc(NC(=S)NC(=O)c2ccccc2C)nc1C | 4 | 1 | -2 | -93 | -22 | -7 | .
COCCn1c(SC(C)C(=O)Nc2ncc(Cl)cc2Cl)nc2ccccc21 (stereo not given) | 3 | 0 | 24* | 15 | 29 | 2 | 27*
O=C(NCC1CCCO1)c1ccccc1OCc1ccc(Cl)cc1 (stereo not given) | . | . | . | 25 | . | . | .
Cc1cc(C(=O)N2CCN(C/C=C/c3ccccc3)CC2)cs1 | 3 | 0 | 45* | 16 | 2 | -16 | -16
SMILES | BaF3 parental | Ba/F3 V617F tox | IEC-6 tox | aSyn UTR inh | KLF5 inhibitor | APP transl inh | IEC-6 tox confirm
CC(=O)NS(=O)(=O)c1ccc(NC(=O)CCC(=O)Oc2ccc(C)cc2)cc1 | . | . | 1 | -2 | -2 | . | .
Cc1ccc(N2C(=O)C(Cl)=C(N3CCCCCC3)C2=O)c(C)c1 | . | . | -2 | 8 | -25 | . | .
N/C(=N\OC(=O)c1ccc(Cl)cc1)c1[nH]ncc1Br | 0 | -3 | -6 | 6 | -94 | . | .
CCCNC(=O)c1onc(CSc2ccc(F)cc2)c1C(=O)NCC1CC1 | . | . | . | 28 | . | . | .
COCCNc1nc(N2CCCCC2)c2cnn(C)c2n1 | . | . | 5 | 21 | -3 | . | .
Cc1ccccc1N1CCN(S(=O)(=O)c2nnc(NC(=O)c3ccco3)s2)CC1 | . | . | -2 | -4 | -18 | . | .
O=C(NNc1ccccc1F)c1ccccc1 | -7 | 11 | 26* | 3 | -2 | . | -9
COC(=O)c1ccc(Nc2cc(C)nc3ccccc23)cc1 | 0 | 6 | 23* | 65* | 19 | . | 27*
Cn1cc(CN2CCN(c3ccc(Cl)cn3)CC2)c(-c2ccccc2F)n1 | -1 | -1 | -2 | 5 | -24 | 7 | .
Cc1cc(C(=O)NC2CCCc3c2cnn3-c2cccc(C)c2C)n(C)n1 (stereo not given) | . | . | 36* | -3 | 20 | . | 29*
Cc1oc2c(C)c3oc(=O)c(CCC(=O)N4CCC(C(=O)NCCC(=O)O)(c5ccccc5)CC4)c(C)c3cc2c1C | . | . | 0 | -9 | -3 | . | .
COc1ccc2[nH]c(-c3cccc(F)c3)cc(=O)c2c1 | 74* | 76* | 75* | 63* | 60 | 93* | 60*
CCn1cc(S(=O)(=O)NC2CCCCC2)cn1 | . | . | -1 | 2 | 0 | . | .
COc1cc(/C=C2/SC(=S)N(CC(=O)NC(C)(C)C)C2=O)cc(OC)c1OC | 5 | 2 | -1 | 5 | -22 | 4 | .
Cc1ccc(-c2cc(C(=O)N/N=C/c3c[nH]c4ccccc34)[nH]n2)cc1 | 58* | 57* | 43* | 78* | 14 | 76* | 52*
OCC1(Cc2ccc(F)cc2F)CCCN(CCCc2ccccc2)C1 (stereo not given) | . | . | -15 | 13 | 1 | . | .
Cc1ccc(/C=N/NC(=O)c2c(C)nc3ccc(Br)cn23)cc1 | . | . | 69* | 80* | 63* | . | 45*
Cc1ccc(-c2ocnc2C(=O)Nc2ccccc2NC(=O)c2ccccn2)cc1 | . | . | 27* | 41 | -20 | . | 20
Cc1cccc(C)c1OCc1cc(C(=O)N2CCNC(=O)C2)no1 | . | . | 9 | -28 | -31 | . | .
CCc1ccc(C(=O)C(C)OC(=O)Cc2n[nH]c(=O)c3ccccc23)cc1 (stereo not given) | . | . | 25* | -44 | 16 | . | 9
CC(C)CC(=O)NCCCCc1ccccc1 | 6 | 3 | 22* | 3 | -36 | -22 | 6
